Measurements: PubChem BioAssay (NCATS)
Where “and” joins values, the source holds several entries; their conditions need not be identical. Identical values can stand only once. Records with an inconclusive call do not appear. Calls of active or inactive are those of the source. Unless noted, calls come from the whole dose curve; as a rule, active = well fitted curve in either direction with a large enough effect (not every such curve was filed as active); inconclusive = small, poorly fitted or top-dose-only effect, or another doubt; inactive = flat fitted curve, though single readings scatter.

Legend:
[1] = biological target: Cytochrome P450 3A4 (Homo sapiens) (UniProt P08684); test: qHTS Assay for Inhibitors and Substrates of Cytochrome P450 3A4 (AID 884; active = well fitted curve in the direction sought with a large enough effect; an effect the other way counts as inactive or inconclusive; note: nearly all actives have a fitted effect of over 50% in size; note: potency is the fitted concentration of half-maximal effect)
Procedure, shortened: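 20 nM human CYP3A4 with 25 uM Luciferin-PPXE (at KM) in 200 mM KPO4, preincubated 10 min with compound; NADPH regeneration started a 60 min RT reaction. Luciferin detected by luminescence, normalized to 57 uM ketoconazole as full inhibition.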

[2] = Confirmation and Secondary Assay for Modulators of Hemoglobin Beta Chain Splicing at IVS2 654 locus (AID 910; active = well fitted curve in the direction sought with a large enough effect; an effect the other way counts as inactive or inconclusive;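 note: HeLa cells stably carrying EGFP split by mutant beta-globin IVS2-654 intron; % of control where 0% means no effect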)
Procedure, shortened: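 HeLa cells stably expressing EGFP interrupted by β-globin IVS2-654 intron, seeded overnight in Opti-MEM/2% FCS, then treated 2 days at 37 °C. Restored splicing read as total peak GFP intensity per well by laser scanning cytometry (488 nm excitation, 500–520 nm emission); 500 nM antisense PNA as control.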

[3] = Confirmation and Secondary Assay for Modulators of Hemoglobin Beta Chain Splicing at IVS2 705 locus (AID 930; active = well fitted curve in the direction sought with a large enough effect; an effect the other way counts as inactive or inconclusive;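 note: HeLa cells stably expressing the EGFP-705 splicing reporter; GFP fluorescence per well restored by corrected splicing of the IVS2-705 intron in EGFP; % of control where 0% means no effect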)
Procedure, shortened: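 First, HeLa EGFP-705 cells are seeded at 500/well in Optimem with 2% FCS and left overnight. Next, compound or DMSO is added for 2 days. Finally wells are laser-scanned and total peak GFP intensity scored.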

[4] = qHTS Assay for Lipid Storage Modulators (AID 1519; calls by dose curve); conditions: Drosophila S3 cells, BODIPY lipid droplet/cell ratio, laser cytometry, cells loaded with oleic acid
Procedure, shortened: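 Cells seeded at 5,000 per well were treated with compounds over a concentration series and loaded with oleic acid (400 uM, as added). Lipid droplet fluorescence (488 nm excitation, 500-530 nm channel) was read by laser-scanning cytometry and normalized to 20 uM Triacsin C.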

[5] = AP1 Signaling Pathway (AID 357); conditions: ME-180 AP-1-bla reporter, EGF-induced, beta-lactamase ratio, 5 h; at 7.69 µM (top of the series) unless noted; note: % is set by controls: 0 for no effect and ±100 for the full control effect
Procedure, shortened: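 AP-1-bla ME-180 cells with beta-lactamase reporter under AP-1 response element, stimulated with EC50 EGF; compounds titrated, 5 hours at 37 degrees Celsius. CCF4 read at 460/530 nm ratio; positive and negative modulators judged by AC50.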

[6] = NFAT Signaling Pathway (AID 444); conditions: Jurkat NFAT-bla M1, carbachol, beta-lactamase ratio, 5 h; at 7.69 µM (top of the series) unless noted;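 note: carbachol stimulus at about its EC50 of 1 µM final; % is set by controls: 0 for no effect and ±100 for the full control effect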
Procedure, shortened: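 Jurkat cells with NFAT-driven β-lactamase reporter and co-expressed M1 receptor, stimulated with carbachol (final 1 uM, ~EC50), compound titration, 5 h at 37 °C. CCF4 loaded 1 h at RT; 460/530 nm ratio gave %activity and AC50.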

[7] = Stat Signaling Pathway (AID 446); conditions: ME-180 SIE beta-lactamase reporter, IL-6 stimulated, 5 h; at 7.69 µM (top of the series) unless noted;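 note: ME-180 cervical cancer cells given 40 pM IL-6 alongside compound; SIE-controlled beta-lactamase reporter measured as 460/530 nm FRET emission ratio; % is set by controls: 0 for no effect and ±100 for the full control effect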
Procedure, shortened: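 ME-180 SIE-bla cells; overnight plating; cpd + IL-6 40 pM, 5 h, 37 C; LiveBLAzer 2.5 h RT; 460/530 nm emission ratio. Normalized to 300 pM IL-6 and 125 nM JAK inhibitor controls.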

[8] = biological target: Glucocorticoid receptor (Homo sapiens) (UniProt P04150); test: GR-EFC Redistribution (AID 451; calls by dose curve; note: potency is the fitted concentration of half-maximal effect); conditions: CHO-K1 GR-EFC translocation, beta-gal luminescence, 2 h
Procedure, shortened: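 CHO-K1 cells expressing nuclear EA and GR-ED fragments of b-gal; compounds titrated up to 46 uM final, 2 h at 37 C. GR nuclear translocation read as complemented b-gal luminescence after 1 h RT detection.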

[9] = biological target: Mitogen-activated protein kinase 10 (Mus musculus) (UniProt Q61831); test: JNK3 AlphaScreen Assay (AID 530);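 note: kinase came from lysate of stimulated human HepG2 cells; signal reports phosphorylation of biotinylated GST-cJun 1-79 at Ser73 with 10 µM ATP; % is set by controls: 0 for no effect and ±100 for the full control effect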
Procedure, shortened: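 Pre-activated (IL-1β/TNFα) JNK3 in HepG2 lysates phosphorylates biotin-GST-cJun(1-79), 10 uM ATP; anti-phospho-cJun(Ser73) AlphaScreen read at room temperature, pH 7.6 Tris buffer. Compounds pre-incubated 15 min as titrations.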

[10] = biological target: 3',5'-cyclic-AMP phosphodiesterase 4B (Homo sapiens) (UniProt Q07343); test: qHTS Assay for Inhibitors of PDE-IV (AID 607; active = well fitted activation curve with a large enough effect in the main read-out, with a control signal flat, not every such curve was filed as active; note: % of control where 0% means no effect)
Procedure, shortened: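 ACTOne HEK293 cells carry a modified cAMP-gated CNG channel and express endogenous PDE4; plated 1000 cells/well, compounds up to 22.9 uM final. Membrane-potential dye fluorescence (ex 535/em 590) was read; parental cells received 10 uM forskolin + 100 uM RO 20-1724.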

[11] = biological target: Ubiquitin carboxyl-terminal hydrolase 1 (Homo sapiens) (UniProt O94782); test: Inhibitors of USP1/UAF1: Pilot qHTS (AID 504865; active = well fitted curve in the direction sought with a large enough effect; an effect the other way counts as inactive or inconclusive;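 note: rhodamine fluorescence freed from ubiquitin-rhodamine substrate followed over time; top concentration of the series differs between compounds; % is set by controls: 0 for no effect and ±100 for the full control effect; nearly all actives have a fitted effect of over 35% in size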)
Procedure, shortened: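 In 50mM HEPES pH 7.8 containing 0.5mM EDTA, 1mM TCEP, 0.1 mg/ml BSA and 0.01% Tween-20, 1nM USP1/UAF1 is exposed to compound for 15 min, then Ub-Rho (150nM final) is added and fluorescence is read over time.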

[12] = biological target: Lysosomal acid glucosylceramidase (Homo sapiens) (UniProt P04062); test: Glucocerebrosidase-p2 (AID 348; in the data active = potency below about 10 µM; note: potency is the fitted concentration of half-maximal effect); conditions: purified GBA, blue fluorogenic substrate, 40 min
Procedure, shortened: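 Compounds titrated from 0.6 nM upwards against 0.2 nM enzyme in pH 5.9 citric acid/KH2PO4, taurocholate, tween-20; blue fluorogenic substrate 80 uM, 40 min room temperature, stopped and read Ex 365/Em 440 for AC50.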

[13] = biological target: Glucocorticoid receptor (Homo sapiens) (UniProt P04150); test: GR-GFP Redistribution (AID 450;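 active = compounds whose dose series gives a full or clear partial fitted curve of increased nuclear translocation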; note: potency is the fitted concentration of half-maximal effect); conditions: U2OS GR-GFP nuclear translocation, laser cytometry, 2 h
[14] = biological target: Cytochrome P450 1A2 (Homo sapiens) (UniProt P05177); test: p450-cyp1a2 (AID 410; calls by dose curve; note: potency is the fitted concentration of half-maximal effect)
Procedure, shortened: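 Luminescent readout of luciferin formed from Luciferin-ME by human CYP1A2; data normalized against complete inhibition by 57 uM furafylline. Enzyme 20nM, substrate 100uM at Km, 100mM KPO4 buffer, 60 min reaction at room temperature.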

[15] = biological target: Dual specificity protein kinase CLK4 (Homo sapiens) (UniProt Q9HAZ1); test: qHTS Assay for Inhibitors of CDC-like Kinase 4 (ADP-Glo Assay) (AID 1771; active = well fitted curve in the direction sought with a large enough effect; an effect the other way counts as inactive or inconclusive; note: % is set by controls: 0 for no effect and ±100 for the full control effect; nearly all actives have a fitted effect of over 70% in size)
Procedure, shortened: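 Luminescence from ADP-Glo reports ADP produced by 25 nM Clk4 acting on 100 uM RS repeat peptide with 1 uM ATP over 1 hr at room temperature; residual ATP is depleted before ADP is converted to ATP for detection.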

[16] = biological target: Dual specificity protein kinase CLK4 (Homo sapiens) (UniProt Q9HAZ1); test: qHTS Assay for Inhibitors of CDC-like Kinase 4 (ADP-FP Assay) (AID 1795; active = well fitted curve in the direction sought with a large enough effect; an effect the other way counts as inactive or inconclusive;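 note: recombinant human CLK4 phosphorylating RS repeat peptide at 1 µM ATP; % is set by controls: 0 for no effect and ±100 for the full control effect; nearly all actives have a fitted effect of over 60% in size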)
Procedure, shortened: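 Clk4 6.25 nM; RS peptide 100 uM; ATP 1 uM; 25 mM Tris pH 7.5, 10 mM MgCl2; 1 h reaction. ADP detected via antibody/orange tracer FP displacement; TG003 positive control.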

[17] = biological target: Cytochrome P450 3A4 (Homo sapiens) (UniProt P08684); test: qHTS Assay for Activators of Cytochrome P450 3A4 (AID 885; active = well fitted curve in the direction sought with a large enough effect; an effect the other way counts as inactive or inconclusive; note: nearly all actives have a fitted effect of over 65% in size)
Procedure, shortened: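 20nM CYP3A4 + 25uM Luciferin-PPXE (=KM), 200mM KPO4; cpd 10 min RT; NADPH regen, 60 min RT; stop w/ detection buffer, 20 min; luminescence. Normalized to 57 uM ketoconazole.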

[18] = biological target: Cytochrome P450 2C19 (Homo sapiens) (UniProt P33261); test: qHTS Assay for Inhibitors and Substrates of Cytochrome P450 2C19 (AID 899; active = well fitted curve in the direction sought with a large enough effect; an effect the other way counts as inactive or inconclusive; note: potency is the fitted concentration of half-maximal effect; nearly all actives have a fitted effect of over 60% in size)
Procedure, shortened: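 5 nM human CYP2C19 with 10uM Luciferin-H EGE (at KM) in 50mM KPO4, compound preincubated 10 min at 37C, then NADPH regeneration for 60 min at 37C. Luciferin read by luminescence after detection reagent; normalized to 57uM ketoconazole as full inhibition.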

[19] = measured here: cell count channel max response
[20] = measured here: lipid channel max response

Cytochrome P450 1A2 (Homo sapiens), sequence (P05177 whole entry, looked up): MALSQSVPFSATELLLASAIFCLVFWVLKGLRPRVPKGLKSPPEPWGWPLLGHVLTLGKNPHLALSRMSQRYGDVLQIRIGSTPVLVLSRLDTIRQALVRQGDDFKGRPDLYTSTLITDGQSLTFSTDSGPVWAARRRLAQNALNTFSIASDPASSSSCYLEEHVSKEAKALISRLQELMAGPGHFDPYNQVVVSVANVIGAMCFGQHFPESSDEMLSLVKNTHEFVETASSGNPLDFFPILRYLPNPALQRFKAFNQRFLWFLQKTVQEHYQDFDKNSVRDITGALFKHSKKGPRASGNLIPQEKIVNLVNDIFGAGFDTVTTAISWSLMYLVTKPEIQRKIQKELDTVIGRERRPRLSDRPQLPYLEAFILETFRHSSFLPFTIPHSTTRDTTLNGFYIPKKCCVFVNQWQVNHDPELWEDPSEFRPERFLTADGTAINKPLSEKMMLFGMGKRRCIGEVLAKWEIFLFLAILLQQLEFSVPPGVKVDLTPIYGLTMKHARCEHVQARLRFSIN
Glucocorticoid receptor (Homo sapiens), sequence (P04150 whole entry, looked up, the tested form may be a part): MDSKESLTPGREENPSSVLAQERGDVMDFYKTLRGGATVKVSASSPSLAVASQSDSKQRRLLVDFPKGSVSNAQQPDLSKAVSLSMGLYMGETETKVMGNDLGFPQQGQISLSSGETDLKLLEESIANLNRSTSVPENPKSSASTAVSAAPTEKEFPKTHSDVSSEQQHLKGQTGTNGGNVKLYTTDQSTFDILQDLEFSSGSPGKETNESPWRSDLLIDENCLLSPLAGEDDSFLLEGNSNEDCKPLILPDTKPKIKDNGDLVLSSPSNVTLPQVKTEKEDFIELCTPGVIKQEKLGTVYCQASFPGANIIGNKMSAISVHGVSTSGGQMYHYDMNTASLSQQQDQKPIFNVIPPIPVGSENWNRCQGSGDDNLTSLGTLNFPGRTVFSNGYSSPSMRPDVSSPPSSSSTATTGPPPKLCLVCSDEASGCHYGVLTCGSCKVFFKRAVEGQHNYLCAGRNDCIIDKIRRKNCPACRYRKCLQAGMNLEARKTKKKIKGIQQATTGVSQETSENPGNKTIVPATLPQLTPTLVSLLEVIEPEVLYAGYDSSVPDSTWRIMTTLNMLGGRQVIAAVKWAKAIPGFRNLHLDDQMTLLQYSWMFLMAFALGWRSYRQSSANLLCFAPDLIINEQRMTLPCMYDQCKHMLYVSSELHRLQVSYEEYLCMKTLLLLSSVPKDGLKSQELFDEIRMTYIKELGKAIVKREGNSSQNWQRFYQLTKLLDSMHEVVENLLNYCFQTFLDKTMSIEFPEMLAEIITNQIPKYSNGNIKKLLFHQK
Ubiquitin carboxyl-terminal hydrolase 1 (Homo sapiens), sequence (O94782 whole entry, looked up): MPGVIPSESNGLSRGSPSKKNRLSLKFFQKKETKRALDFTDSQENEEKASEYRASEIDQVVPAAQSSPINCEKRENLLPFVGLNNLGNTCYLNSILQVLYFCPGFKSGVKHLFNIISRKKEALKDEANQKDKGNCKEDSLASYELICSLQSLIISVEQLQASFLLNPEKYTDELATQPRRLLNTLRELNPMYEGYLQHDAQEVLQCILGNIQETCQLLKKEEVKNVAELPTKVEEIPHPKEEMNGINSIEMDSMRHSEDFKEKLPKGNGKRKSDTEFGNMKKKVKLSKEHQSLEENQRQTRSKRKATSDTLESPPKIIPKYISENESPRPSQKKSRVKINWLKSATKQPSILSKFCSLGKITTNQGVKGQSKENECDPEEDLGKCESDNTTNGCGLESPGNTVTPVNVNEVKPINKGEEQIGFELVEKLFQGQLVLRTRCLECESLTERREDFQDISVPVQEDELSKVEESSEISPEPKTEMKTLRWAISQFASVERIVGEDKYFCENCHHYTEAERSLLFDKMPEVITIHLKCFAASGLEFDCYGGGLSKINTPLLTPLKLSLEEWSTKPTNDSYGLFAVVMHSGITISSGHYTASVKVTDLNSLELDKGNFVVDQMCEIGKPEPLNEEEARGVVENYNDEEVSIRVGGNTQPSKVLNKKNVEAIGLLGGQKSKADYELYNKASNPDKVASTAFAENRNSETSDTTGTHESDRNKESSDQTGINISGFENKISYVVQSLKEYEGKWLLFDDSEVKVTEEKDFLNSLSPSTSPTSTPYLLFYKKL
Dual specificity protein kinase CLK4 (Homo sapiens), sequence (Q9HAZ1 whole entry, looked up): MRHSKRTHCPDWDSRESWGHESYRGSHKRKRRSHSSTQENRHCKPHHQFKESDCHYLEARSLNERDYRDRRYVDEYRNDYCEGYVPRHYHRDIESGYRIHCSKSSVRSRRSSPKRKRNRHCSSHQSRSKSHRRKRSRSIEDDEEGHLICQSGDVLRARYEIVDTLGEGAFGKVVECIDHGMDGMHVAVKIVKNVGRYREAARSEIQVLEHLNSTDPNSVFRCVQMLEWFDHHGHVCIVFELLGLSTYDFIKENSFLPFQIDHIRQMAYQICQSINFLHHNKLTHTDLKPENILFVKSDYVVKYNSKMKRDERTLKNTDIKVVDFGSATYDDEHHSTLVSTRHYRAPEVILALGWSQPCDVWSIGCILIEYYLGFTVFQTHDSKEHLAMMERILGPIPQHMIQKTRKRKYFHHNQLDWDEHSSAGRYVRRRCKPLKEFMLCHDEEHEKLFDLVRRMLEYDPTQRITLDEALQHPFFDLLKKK
Cytochrome P450 3A4 (Homo sapiens), sequence (P08684 whole entry, looked up): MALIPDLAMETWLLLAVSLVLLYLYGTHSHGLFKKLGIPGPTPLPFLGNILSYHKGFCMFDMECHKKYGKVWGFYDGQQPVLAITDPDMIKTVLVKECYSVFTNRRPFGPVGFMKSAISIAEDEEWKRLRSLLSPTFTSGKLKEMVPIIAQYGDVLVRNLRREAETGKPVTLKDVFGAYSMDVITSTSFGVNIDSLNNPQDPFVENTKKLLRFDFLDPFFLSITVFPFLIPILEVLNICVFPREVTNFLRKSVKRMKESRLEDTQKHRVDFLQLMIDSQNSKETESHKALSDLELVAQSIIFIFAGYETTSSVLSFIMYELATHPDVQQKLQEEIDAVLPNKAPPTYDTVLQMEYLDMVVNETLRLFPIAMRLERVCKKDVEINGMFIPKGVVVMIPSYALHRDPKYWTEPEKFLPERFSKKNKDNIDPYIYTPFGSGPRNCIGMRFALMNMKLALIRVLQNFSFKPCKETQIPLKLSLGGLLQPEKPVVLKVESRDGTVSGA
Lysosomal acid glucosylceramidase (Homo sapiens), sequence (P04062 whole entry, looked up): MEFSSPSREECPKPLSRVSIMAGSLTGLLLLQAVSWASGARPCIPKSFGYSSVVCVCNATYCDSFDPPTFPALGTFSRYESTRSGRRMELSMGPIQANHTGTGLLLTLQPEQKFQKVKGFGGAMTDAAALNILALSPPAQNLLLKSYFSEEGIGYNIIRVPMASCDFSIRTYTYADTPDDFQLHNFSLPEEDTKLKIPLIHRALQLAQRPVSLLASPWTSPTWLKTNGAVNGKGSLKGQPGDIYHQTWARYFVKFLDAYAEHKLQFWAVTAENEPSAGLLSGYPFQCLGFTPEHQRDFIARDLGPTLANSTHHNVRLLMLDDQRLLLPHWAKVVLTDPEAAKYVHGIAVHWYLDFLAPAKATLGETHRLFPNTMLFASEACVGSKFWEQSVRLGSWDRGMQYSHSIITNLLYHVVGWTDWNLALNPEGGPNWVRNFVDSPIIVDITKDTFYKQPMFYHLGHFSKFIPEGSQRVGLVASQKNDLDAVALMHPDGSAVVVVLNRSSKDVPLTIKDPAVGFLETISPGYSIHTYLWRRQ
3',5'-cyclic-AMP phosphodiesterase 4B (Homo sapiens), sequence (Q07343 whole entry, looked up): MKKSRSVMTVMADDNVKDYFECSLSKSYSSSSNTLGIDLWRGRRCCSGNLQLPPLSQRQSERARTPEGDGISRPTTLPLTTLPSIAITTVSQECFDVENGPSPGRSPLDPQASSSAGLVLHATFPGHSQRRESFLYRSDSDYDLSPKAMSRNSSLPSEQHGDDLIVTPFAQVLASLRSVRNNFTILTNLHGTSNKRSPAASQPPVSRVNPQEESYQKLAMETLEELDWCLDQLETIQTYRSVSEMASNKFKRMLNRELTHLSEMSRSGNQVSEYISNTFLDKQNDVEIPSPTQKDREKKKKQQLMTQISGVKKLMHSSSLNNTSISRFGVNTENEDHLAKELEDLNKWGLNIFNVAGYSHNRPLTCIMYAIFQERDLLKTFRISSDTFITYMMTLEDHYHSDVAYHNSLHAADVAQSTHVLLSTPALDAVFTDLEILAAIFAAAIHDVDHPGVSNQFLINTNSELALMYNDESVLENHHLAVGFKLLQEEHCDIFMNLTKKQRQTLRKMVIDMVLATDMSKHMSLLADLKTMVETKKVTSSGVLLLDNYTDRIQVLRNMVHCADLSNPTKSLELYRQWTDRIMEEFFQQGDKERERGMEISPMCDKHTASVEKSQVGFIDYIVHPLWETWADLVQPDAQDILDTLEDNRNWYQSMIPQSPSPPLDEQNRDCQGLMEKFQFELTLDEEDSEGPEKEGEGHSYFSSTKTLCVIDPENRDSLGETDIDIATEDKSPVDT
Cytochrome P450 2C19 (Homo sapiens), sequence (P33261 whole entry, looked up): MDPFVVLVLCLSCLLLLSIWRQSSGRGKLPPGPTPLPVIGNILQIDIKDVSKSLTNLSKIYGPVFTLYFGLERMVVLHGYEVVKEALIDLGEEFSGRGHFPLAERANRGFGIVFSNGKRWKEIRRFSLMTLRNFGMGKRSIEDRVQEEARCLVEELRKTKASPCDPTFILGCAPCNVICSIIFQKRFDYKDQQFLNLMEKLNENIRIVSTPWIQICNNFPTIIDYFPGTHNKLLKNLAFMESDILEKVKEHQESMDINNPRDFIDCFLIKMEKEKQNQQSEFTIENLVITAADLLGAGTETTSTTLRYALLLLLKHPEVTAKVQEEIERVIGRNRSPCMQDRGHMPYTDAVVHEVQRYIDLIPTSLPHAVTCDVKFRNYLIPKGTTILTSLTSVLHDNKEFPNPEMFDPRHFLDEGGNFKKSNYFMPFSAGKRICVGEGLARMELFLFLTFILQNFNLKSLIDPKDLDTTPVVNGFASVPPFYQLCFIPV

O=c1cc(-c2ccc(O)cc2)oc2cc(O[C@H]3OC(CO)C(O)C(O)C3O)cc(O)c12 (stereo partly specified)
3.59%: max response [4, 20]
-4.63%: max response [4, 19]
inactive: Potency [1] | Potency [2] | outcome [3] | activity change, negative = inhibition ([4]; at 57.5 µM (top of the series)) 6.29%

CC12CC[C@@H]3c4ccc(OS(=O)(=O)O)cc4CC[C@H]3C1CCC2=O (stereo partly specified)
-14.5%: max response [4, 19]
inactive: activity change, negative = inhibition [5] 19.9% [at 17.2 µM] | activity change, negative = inhibition [6] -17.6% [at 17.2 µM] | activity, negative = inhibition [7] -9.95% [at 17.2 µM] | Potency [8] > 20.6 µM | Potency [9] | Potency [10] | activity change, negative = inhibition ([4]; at 25.7 µM (top of the series)) -2.17% | Potency [11]
-17.7%: max response [4, 20]

CC(C)(S)[C@H](N)C(=O)O
19.3%: max response [4, 20]
inactive: Potency [12] > 11.4 µM | activity change, negative = inhibition [5] 1.59% | activity change, negative = inhibition [6] 8.46% | Potency [13] > 46 µM | Potency [8] > 9.22 µM | activity change, negative = inhibition [9] 1.55% [at 11.4 µM] | Potency [10] | Potency [1] | Potency [2] | outcome [3] | activity change, negative = inhibition ([4]; at 57.5 µM (top of the series)) 4.84%
10.4%: max response [4, 19]

COCCn1c(=O)c(-c2ccccc2)nc2cnc(Nc3cccc(OC)c3)nc21
0.127%: max response [4, 20]
active: Potency [14] 3.98 µM
inactive: Potency [12] > 11.4 µM | activity, negative = inhibition [7] -18.3% | Potency [13] > 9.22 µM | Potency [8] > 46 µM | Potency [9] | activity change, negative = inhibition ([4]; at 57.5 µM (top of the series)) 1.38% | Potency [15] | Potency [16] | Potency [11]
-0.938%: max response [4, 19]

COc1ccccc1CNc1cc(-c2cccc(C#N)c2)ncn1
active: Potency [14] 3.98 µM
4.01%: max response [4, 19]
4.55%: max response [4, 20]
inactive: Potency [12] > 11.4 µM | activity change, negative = inhibition [5] -5.31% | activity change, negative = inhibition [6] 17.8% | activity, negative = inhibition [7] -0.867% | Potency [8] > 46 µM | Potency [9] | Potency [10] | Potency [17] | activity change, negative = inhibition ([4]; at 57.5 µM (top of the series)) 3.16% | Potency [16] | Potency [11]

CC1(C)SC2C(NC(=O)Cc3ccccc3)C(=O)N2C1C(=O)O (stereo unspecified)
23.9%: max response [4, 20]
11.4%: max response [4, 19]
inactive: outcome [3] | activity change, negative = inhibition ([4]; at 57.5 µM (top of the series)) 5.55% | Potency [11]

COC(=O)C1=CO[C@@H](C)[C@H]2CN3CCc4c([nH]c5ccccc45)[C@@H]3C[C@H]12
inactive: activity change, negative = inhibition [5] -20.4% [at 17.2 µM] and -6.91% [at 17.2 µM] | activity change, negative = inhibition [6] -3.19% [at 17.2 µM] and -17.9% [at 17.2 µM] | activity, negative = inhibition [7] 8.22% [at 17.2 µM] and -4.95% [at 17.2 µM] | Potency [13] > 20.6 µM | Potency [8] > 20.6 µM | Potency [9] | Potency [10] | activity change, negative = inhibition ([4]; at 25.7 µM (top of the series)) -0.703% and -0.794% | Potency [11]
3.91% and -17.6%: max response [4, 19]
2.39% and -19.1%: max response [4, 20]

FC(F)(F)c1ccccc1-c1ccc2ncnc(NCc3cccs3)c2c1
active: Potency [14] 7.94 µM | Potency [1] 5.01 µM | Potency [18] 3.16 µM
9.21%: max response [4, 19]
5.18%: max response [4, 20]
inactive: Potency [12] > 11.4 µM | activity change, negative = inhibition [5] 13.7% | activity, negative = inhibition [7] -16.1% | Potency [13] > 46 µM | Potency [8] > 46 µM | Potency [9] | Potency [17] | activity change, negative = inhibition ([4]; at 57.5 µM (top of the series)) -3.1% | Potency [16] | Potency [11]
